# Active and inactive are the calls of the source.
# System: Neuregulin-1 EGF-like domain
# Experiment: binders of neuregulin-1 EGF-like domain, primary screen, biochemical, small-molecule microarray, 635 nm fluorescence (AID 1081);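 further: binding of the protein to compounds printed on small-molecule microarray slides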
# Conditions: small-molecule microarray binding, higher = more signal
row,Compound,composite z-score
1,CCOC(=O)C[C@H]1[C@H](OC(=O)Cc2ccc3c(c2)OCO3)[C@@H](NC(=O)C2CCCCC2)c2cc(OCCCO)ccc2N1C(=O)Cc1ccc(OC)cc1,0.86
2,O=C(CS)NCCCCCCNC(=O)[C@H]1C[C@H]2C(=O)NCC(=O)N2[C@H]1c1ccc(O)cc1,1.32
3,C[N+](C)(C)CCCCCCNC(=O)[C@H]1C[C@H]2C(=O)N3CCC[C@H]3C(=O)N2[C@H]1c1ccc(O)cc1,1.37
4,C[C@H]1NC(=O)[C@H](Cc2ccccc2)NC(=O)[C@@]23C(=O)N[C@@H](Cc4ccccc4)C2[C@H](C)[C@@]2(C)O[C@H]2C3/C=C/C/C=C\CNC1=O (stereo partly specified),-0.867
5,CS(=O)(=O)CCOC(=O)C1=CC(c2ccc(CO)cc2)=CC(C2CC2)N(Cc2cc3c(cc2Br)OCO3)C=C1C(=O)OCCS(C)(=O)=O (stereo unspecified),1.27
6,[N-]=[N+]=NCc1ccccc1C[C@@]1(C(=O)N2CCOCC2)N=C(c2ccc(OCCCO)cc2)O[C@@H]1c1ccccc1CN=[N+]=[N-],1.37
7,CN1C=C(C(=O)OCCS(C)(=O)=O)C(C(=O)OCCS(C)(=O)=O)=CC(CCCO)=CC1C1CC1 (stereo unspecified),1.25
8,C=CCOC(=O)[C@H]1[C@@H]2C(=O)O[C@@H](c3ccccc3)[C@@H](c3ccccc3)N2[C@@H](c2ccc(OCCOC(=O)[C@@H]3C[C@@H]4C(=O)NCC(=O)N4[C@@H]3c3ccc(O)cc3)cc2)[C@]12C(=O)Nc1ccccc12,1.26
9,O=C1C=CC(=O)[C@@H]2CC(COc3ccccc3)=C3[C@@H](CCc4ccccc4)OB(O)C[C@@H]3[C@H]12,0.184
10,CCOC(=O)C1=C[C@@H](C(C)C)N(S(=O)(=O)c2ccc(C)cc2)[C@H]1c1ccc(C(C)C)cc1,0.683
11,CCOC(=O)C[C@H]1[C@H](OC(=O)c2ccc(-c3ccccc3)cc2)[C@@H](NC(=O)c2ccc3ccccc3c2)c2cc(OCCCO)ccc2N1C(=O)Cc1ccc(OC)cc1,-0.733
12,CCOC(=O)C[C@H]1[C@H](OC(=O)c2ccccc2-c2ccccc2)[C@@H](NC(=O)c2ccc3ccccc3c2)c2cc(OCCCO)ccc2N1C(=O)c1ccc2ccccc2n1,0.545
13,COCCOC(=O)N1C(=O)[C@@]2(c3cc(C#CC4=CCCCC4)ccc31)[C@H](C(=O)NC[C@H](O)c1ccccc1)[C@H]1C(=O)O[C@H](c3ccccc3)[C@H](c3ccccc3)N1[C@@H]2c1ccc(O)cc1,1.19
14,C=C(COC)C(=O)CC[C@H](OC(C)=O)c1cccc(OCCO)c1,-0.208
15,N[C@@H](Cc1ccccc1)Cn1cc(-c2ccccc2)nn1,0.198
16,O=C1O[C@@H](c2ccccc2)[C@@H](c2ccccc2)N2[C@@H](c3ccc(OCCO)cc3)[C@]3(C(=O)Nc4ccc(C#CC5=CCCCC5)cc43)[C@@H](C(=O)O)[C@H]12,1.12
17,COCCOC(=O)N1C(=O)[C@@]2(c3cc(C#CCC(C(=O)OC)C(=O)OC)ccc31)[C@H](C(=O)N1CCCCCCC1)[C@H]1C(=O)O[C@H](c3ccccc3)[C@H](c3ccccc3)N1[C@@H]2c1ccc(OCCO)cc1,1.36
18,CCCCC=C[C@@H](NC(=O)c1ccco1)c1ccccc1,-0.628
19,C=CCC(OC(C)=O)[C@@H]1[C@@H](N(Cc2cccc3ccccc23)C(=O)c2cccc3ccccc23)c2cc(OCCCO)ccc2N1C(=O)c1ccc2ccccc2n1 (stereo partly specified),-0.444
20,COc1ccc([Si](C)(C)[C@H]2[C@H](CCn3cc(CCO)nn3)O[C@@]3(C(=O)N(Cc4ccc(N5CCOC5=O)cc4)c4ccccc43)[C@@H]2C)cc1,1.07
21,CC(=O)Nc1cc(Br)ccc1C(=O)O,0.748
22,CN1CCC(CCCO)=CC1c1ccc(CN2CCCC2)cc1 (stereo unspecified),1.27
23,COCCOC(=O)N1C(=O)[C@@]2(c3ccccc31)[C@H](C(=O)Nc1nc3ccccc3s1)[C@H]1C(=O)O[C@H](c3ccccc3)[C@H](c3ccccc3)N1[C@@H]2c1ccc(OCCO)cc1,1.18
24,COC(=O)c1ccc(C(O)C2C=CC3C(=O)N(C)C(=O)C3N2NC(=O)OC(C)(C)C)o1 (stereo unspecified),1.29
25,O=C1OCCC=C[C@H]2OC34C=CCN(Cc5ccccc5)C(=O)[C@H]3N(CCCCCCO)C(=O)[C@@H]4C12 (stereo partly specified),0.92
26,CC(C)N1C(=O)c2ccccc2[C@@H](C(=O)NCCCN(C)C)[C@@H]1c1ccc(CO)cc1,1.11

# System: not listed separately
# Experiment: FRG1 promoter luciferase signal modulators, primary screen, FRG1 inhibition for FSHD, cell-based, C2C12 myotubes, firefly/Renilla luciferase, luminescence (AID 1084)
# Conditions: higher = more signal, called active from +8 up or from −8 down
row,Compound,z-score
1,Cc1ccc(S[C@]2(C(=O)NCc3ccccc3)CC(=O)N(Cc3ccccc3)[C@@H]2c2ccc(CO)cc2)cc1,-2.33 (inactive)
2,C=C(C(=O)CC[C@H](OC(C)=O)c1ccc(OCCO)cc1)C(C)C,-2.5 (inactive)
3,Cc1ccc(S[C@]2(C(=O)NCC(C)C)CC(=O)N(Cc3ccccc3)[C@@H]2c2ccc(CO)cc2I)cc1,-2.06 (inactive)
4,O=C1N(CCS(=O)(=O)c2ccccc2)c2ccccc2C[C@@]12COC(c1ccc(OCCCO)cc1)=N2,1.18 (inactive)
5,CCOC(=O)C[C@H]1[C@H](OC(=O)c2ccc(-c3ccccc3)cc2)[C@@H](NC(=O)Cc2ccc(OC)cc2)c2cc(OCCCO)ccc2N1C(=O)c1ccc2ccccc2n1,0.817 (inactive)
6,C=CCNC(=O)[C@@H]1[C@H]2C(=O)O[C@H](c3ccccc3)[C@H](c3ccccc3)N2[C@H](c2ccc(OCCO)cc2)[C@@]12C(=O)Nc1ccccc12,-1.05 (inactive)
7,COCCOC(=O)N1C(=O)[C@@]2(c3cc(C#CCNC(N)=O)ccc31)[C@H](c1ccccc1OCCO)N1[C@H](c3ccccc3)[C@H](c3ccccc3)OC(=O)[C@H]1[C@@H]2C(N)=O,-1.33 (inactive)
8,COC(=O)[C@@]1(Cc2ccc(F)cc2)[C@H]2c3cc(C(=O)N4CCCC4)n(Cc4cccc5ccccc45)c3C[C@H]2CN1C(=O)c1ccccc1,0.272 (inactive)
9,CC(C)CNC(=O)[C@@]1(c2ccc([N+](=O)[O-])cc2)CC(=O)N(CC23CC4CC(CC(C4)C2)C3)[C@@H]1c1ccc(CO)cc1,-2.51 (inactive)
10,CC1=C2[C@@H](CCc3ccccc3)OB(O)C[C@@H]2n2c(=O)n(-c3ccccc3)c(=O)n2C1,-2.85 (inactive)
11,CCOC(=O)C[C@H]1[C@H](OC(=O)Cc2ccc3c(c2)OCO3)[C@@H](NC(=O)C2CCCCC2)c2cc(OCCCO)ccc2N1C(=O)Cc1ccc(OC)cc1,-2.5 (inactive)
12,O=C(CS)NCCCCCCNC(=O)[C@H]1C[C@H]2C(=O)NCC(=O)N2[C@H]1c1ccc(O)cc1,-0.348 (inactive)
13,C[N+](C)(C)CCCCCCNC(=O)[C@H]1C[C@H]2C(=O)N3CCC[C@H]3C(=O)N2[C@H]1c1ccc(O)cc1,3.58 (inactive)
14,C[C@H]1NC(=O)[C@H](Cc2ccccc2)NC(=O)[C@@]23C(=O)N[C@@H](Cc4ccccc4)C2[C@H](C)[C@@]2(C)O[C@H]2C3/C=C/C/C=C\CNC1=O (stereo partly specified),0.049 (inactive)
15,CS(=O)(=O)CCOC(=O)C1=CC(c2ccc(CO)cc2)=CC(C2CC2)N(Cc2cc3c(cc2Br)OCO3)C=C1C(=O)OCCS(C)(=O)=O (stereo unspecified),-2.1 (inactive)
16,[N-]=[N+]=NCc1ccccc1C[C@@]1(C(=O)N2CCOCC2)N=C(c2ccc(OCCCO)cc2)O[C@@H]1c1ccccc1CN=[N+]=[N-],-3.63 (inactive)
17,CN1C=C(C(=O)OCCS(C)(=O)=O)C(C(=O)OCCS(C)(=O)=O)=CC(CCCO)=CC1C1CC1 (stereo unspecified),-0.483 (inactive)
18,C=CCOC(=O)[C@H]1[C@@H]2C(=O)O[C@@H](c3ccccc3)[C@@H](c3ccccc3)N2[C@@H](c2ccc(OCCOC(=O)[C@@H]3C[C@@H]4C(=O)NCC(=O)N4[C@@H]3c3ccc(O)cc3)cc2)[C@]12C(=O)Nc1ccccc12,-1.27 (inactive)
19,O=C1C=CC(=O)[C@@H]2CC(COc3ccccc3)=C3[C@@H](CCc4ccccc4)OB(O)C[C@@H]3[C@H]12,-1.29 (inactive)
20,CCOC(=O)C1=C[C@@H](C(C)C)N(S(=O)(=O)c2ccc(C)cc2)[C@H]1c1ccc(C(C)C)cc1,-1.89 (inactive)
21,CCOC(=O)C[C@H]1[C@H](OC(=O)c2ccc(-c3ccccc3)cc2)[C@@H](NC(=O)c2ccc3ccccc3c2)c2cc(OCCCO)ccc2N1C(=O)Cc1ccc(OC)cc1,1.21 (inactive)
22,CCOC(=O)C[C@H]1[C@H](OC(=O)c2ccccc2-c2ccccc2)[C@@H](NC(=O)c2ccc3ccccc3c2)c2cc(OCCCO)ccc2N1C(=O)c1ccc2ccccc2n1,0.122 (inactive)
23,COCCOC(=O)N1C(=O)[C@@]2(c3cc(C#CC4=CCCCC4)ccc31)[C@H](C(=O)NC[C@H](O)c1ccccc1)[C@H]1C(=O)O[C@H](c3ccccc3)[C@H](c3ccccc3)N1[C@@H]2c1ccc(O)cc1,0.591 (inactive)
24,C=C(COC)C(=O)CC[C@H](OC(C)=O)c1cccc(OCCO)c1,0.39 (inactive)
25,N[C@@H](Cc1ccccc1)Cn1cc(-c2ccccc2)nn1,0.874 (inactive)
26,O=C1O[C@@H](c2ccccc2)[C@@H](c2ccccc2)N2[C@@H](c3ccc(OCCO)cc3)[C@]3(C(=O)Nc4ccc(C#CC5=CCCCC5)cc43)[C@@H](C(=O)O)[C@H]12,0.82 (inactive)
27,COCCOC(=O)N1C(=O)[C@@]2(c3cc(C#CCC(C(=O)OC)C(=O)OC)ccc31)[C@H](C(=O)N1CCCCCCC1)[C@H]1C(=O)O[C@H](c3ccccc3)[C@H](c3ccccc3)N1[C@@H]2c1ccc(OCCO)cc1,0.109 (inactive)
28,CCCCC=C[C@@H](NC(=O)c1ccco1)c1ccccc1,1.36 (inactive)
29,C=CCC(OC(C)=O)[C@@H]1[C@@H](N(Cc2cccc3ccccc23)C(=O)c2cccc3ccccc23)c2cc(OCCCO)ccc2N1C(=O)c1ccc2ccccc2n1 (stereo partly specified),-2.01 (inactive)
30,COc1ccc([Si](C)(C)[C@H]2[C@H](CCn3cc(CCO)nn3)O[C@@]3(C(=O)N(Cc4ccc(N5CCOC5=O)cc4)c4ccccc43)[C@@H]2C)cc1,-3.54 (inactive)
